# Bioassay records (PubChem)
# Vaccinia Venus – qHTS for Stage-Specific Inhibitors of Vaccinia Orthopoxvirus: Venus Reporter Primary qHTS; 0.46% of 330,000 active; Potency, µM (series often up to 36.5 µM), for the others: top-dose activity change, negative = inhibition, hits mostly inhibitors; AID 720580, 2013; Vaccinia virus Venus reporter expression, fluorescence; calls by dose curve; tested in A549 cells; also: nearly all actives have a fitted effect of over 30% in size
# MARV entry inh – qHTS for inhibitors of binding or entry into cells for Marburg Virus. Potency, µM (titrated, usually from 37.8 µM), for the others: at the top dose activity change, negative = inhibition, hits mostly inhibitors. Marburg virus pseudotyped entry inhibition, cell reporter. AID 540276, 2011. 1.8% of 300,000 active; calls by dose curve; tested in HEK293 cells
# FMDV inh – High Throughput Screening for Foot and Mouth Disease Virus Antivirals | FMDV antiviral cell-based qHTS | Potency, µM (top dose mostly 57.9 µM), for the others: at the top dose activity change, negative = inhibition, usual class: inhibitors | 1.2% of 410,000 active | AID 1159524, 2015; calls by dose curve; tested in HEK293T cells; also: read-out not given here; nearly all actives have a fitted effect of over 45% in size
# LASV entry inh – qHTS for Inhibitors of binding or entry into cells for Lassa Virus; Lassa virus pseudotype entry inhibition, cell reporter; Potency, µM (titrated, usually from 37.9 µM), for the others: at the highest dose activity change, negative = inhibition, most hits filed as inhibitors; 1.2% of 300,000 active; calls by dose curve; tested in HEK293 cells; also: nearly all actives have a fitted effect of over 50% in size
# VACV mCherry inh – qHTS for Stage-Specific Inhibitors of Vaccinia Orthopoxvirus: mCherry Reporter Primary qHTS; Vaccinia virus mCherry reporter infection, fluorescence; Potency, µM (series often up to 36.5 µM), for the others: at the highest dose activity change, negative = inhibition, usual class: inhibitors; 0.63% of 310,000 active; AID 720579, 2013; calls by dose curve; tested in A549 cells; also: nearly all actives have a fitted effect of over 35% in size
# Numbers without * were called inactive; i = inactive; ? = inconclusive; · = no result given; [ ] = remark or other dose. Most compounds without a hit are left out; they make up all but 3.2% or so of the library. % is scaled to controls: 0 for no effect and ±100 for the full control effect; potency is read from the fitted curve at half-maximal effect.
SMILES,Vaccinia Venus,MARV entry inh,FMDV inh,LASV entry inh,VACV mCherry inh
Fc1cnc(N2CCN(c3ccccc3)CC2)nc1N1CCN(c2ccccc2)CC1,-9.2%,?,20µM*,?,i
COc1ccccc1C(=O)O/N=C(\N)c1ccccc1Cl,·,?,54.2%,?,·
COCCCNC(=O)c1c(NC(=O)c2ccco2)n(Cc2ccccc2)c2nc3ccccc3nc12,4.3%,?,0.0%,3.8%,·
O=c1cnc2cncnc2n1Cc1ccccc1,·,·,-9.8%,·,·
COc1cc(CNc2ncnc3c2ncn3[C@H]2CN(Cc3ccc(C(=O)O)cc3)C[C@@H](CO)O2)cc(OC)c1OC,6.0%,·,-16.2%,·,i
CC1(C)Cc2c(sc3c2c(=N)n(Cc2ccco2)c(=O)n3Cc2ccc(F)cc2)CO1,?,?,-20.9%,7.08µM*,·
O=C(O)c1ccc(/C=N/Nc2cccc(C(F)(F)F)c2)cc1,-5.1%,-19.1%[46.1 µM],11.6%,·,-6.7%
CC(=O)Nc1ccc(C(=O)COC(=O)c2cccs2)c(F)c1,·,·,60.7%,·,·
Cc1ccc(C(=O)C(C(=O)/C=C/c2ccccc2)=C2SCCCS2)cc1,?,?,11.2µM*,22.4µM*,?
COc1cccc(/C=N/NC(=O)c2cc(-c3cccn3C)n[nH]2)c1O,?,8.91µM*,2.8%,2.24µM*,3.98µM*
CCOc1cc(/C=N/NC(=O)c2ccc(N(C)S(=O)(=O)c3ccccc3)cc2)ccc1OC,-14.9%,-1.8%[46.1 µM],?,·,-24.9%
O=C(Nc1nccs1)c1ccc2ccccc2n1,15.1%,?,21.2%,8.91µM*,-5.2%
CCCCCCN1C[C@H](n2cc(-c3ccc(F)cc3)nn2)[C@@H](O)C[C@@H]1c1ccc(Cl)cc1,14.1µM*,·,-5.7%,·,?
O=C(Nc1cccc(S(=O)(=O)N2CCCCCC2)c1)c1cc(=O)c2ccccc2o1,-24.0%,?,20µM*,-7.1%,-29.0%
CCOC(=O)CSC1=C(C#N)C(=O)NC(c2ccc(OC)c(OC)c2)S1 (stereo not given),-12.7%,12.1%,28.2µM*,3.1%,-17.3%
COc1ccc(-n2ncc3c(N(C)C4CCCCC4)ncnc32)cc1,-22.3%,·,10µM*,·,?
COc1cccc(/C=C2\CCc3ccccc3C2=O)c1,-14.1%,·,-65.8%,·,i
COc1cc2ccc(C(C)=NNC(N)=S)cc2cc1OC,?,·,23.4%,·,6.31µM*
COc1cc2nc(NC(=O)c3ccc(S(=O)(=O)N4CCOCC4)cc3)sc2cc1OC,0.0%,·,-9.9%,-2.1%[46.1 µM],-5.6%
Cc1ccc(-n2c(=O)c3ccc(C(=O)NCc4ccccc4Cl)cc3n(CC(=O)Nc3cccc(F)c3)c2=O)cc1,-29.3%,-7.0%[46.1 µM],87.3%,-29.6%[46.1 µM],-18.3%
CNC(=O)c1ncccc1Nc1nc(Nc2cc3c(cc2OC)CCCN3C(=O)CN(C)C)nc2[nH]ccc12,·,·,·,3.97µM*,·
S=c1nc[nH]c2c1sc1nc(-c3ccccc3)c3c(c12)CCCC3,?,·,-29.4%,·,14.1µM*
Cc1ccc(C(=O)N2CCc3cc(CNS(=O)(=O)c4cccs4)ccc32)cc1,-14.9%,·,-29.3%,?,-21.9%
C=CCCN([C@H](CO)Cc1ccccc1)S(=O)(=O)c1ccccc1Br,-11.1%,·,14.5%,·,-8.4%
O=C1c2ccccc2C(O)(C2N=CC=N2)N1CCc1ccccc1 (stereo not given),·,10.3%,·,·,·
SMILES,Vaccinia Venus,MARV entry inh,FMDV inh,LASV entry inh,VACV mCherry inh
CCc1ccc(S(=O)(=O)NCCc2csc3nc(-c4ccccc4)nn23)s1,-14.6%,·,18.2%,-3.6%[46.1 µM],-0.6%
Cc1ccc(NC(=O)c2ccc(NCCN)c([N+](=O)[O-])c2)cc1,-19.1%,5.3%,18.5%,?,-13.3%
CC(C)C(=O)N1CCN(c2ccccc2NC(=O)c2ccc([N+](=O)[O-])o2)CC1,?,-26.1%[46.1 µM],-0.5%,-23.7%[46.1 µM],11.2µM*
COc1cccc(N2CCN(c3c4c(nc5ncnn35)CCC4)CC2)c1,·,-41.9%,14.1µM*,-16.7%,·
NC(N)=NC(=O)c1nc(Cl)c(N2CCCCCC2)nc1N,?,7.08µM*,-13.6%,?,-19.6%
COc1ccccc1/C=N/Nc1nncc2ccccc12,-12.6%,?,33.2%,-16.1%,-18.1%
COc1cc(-c2nc3ccccc3s2)ccc1O,-2.6%,1.3%,·,?,-3.6%
Nc1nc(-c2ccc(Oc3ccccc3)cc2)c(CC(=O)O)s1,·,·,-1.0%,·,·
Cc1onc(-c2c(F)cccc2Cl)c1C(=O)Nc1cc2cc([N+](=O)[O-])ccc2oc1=O,-3.8%,·,-18.6%,·,13.4%
C[C@H]1CN([C@@H](C)CO)C(=O)c2cc(Br)cnc2O[C@H]1CN(C)C(=O)C1CC1,-10.1%,·,-5.1%,·,i
CCCCCOc1ccc(Br)cc1CSC(=N)N,11.2µM*,·,15.8µM*,·,?
CC(C)(C(=O)O)c1ccc([C@@H](O)CCCN2CCC(C(O)(c3ccccc3)c3ccccc3)CC2)cc1,·,9.8%,·,·,·
Cc1ccccc1-c1nnc(SCC(=O)Nc2cccnc2Cl)o1,-12.0%,?,44.0%,2µM*,-16.0%
O=C(COc1ccccc1C(=O)Nc1ccccc1)NC1CCCCC1,-15.7%,·,·,·,i
CCCCn1nc(C(=O)NCC(c2cccs2)N2CCOCC2)c2ccccc2c1=O (stereo not given),·,·,31.6µM*,·,·
O=C(COC(=O)c1ccccc1O)NC12CC3CC(CC(C3)C1)C2,-8.9%,?,-20.7%,-9.4%,-24.0%
O=C(O)c1ccc(/C=N/NC(=O)c2ccc3c(c2)OCCO3)cc1,·,·,8.9%,·,·
Cn1c(=O)c2c(ncn2CC(O)CNc2ccc(F)cc2)n(C)c1=O (stereo not given),-11.2%,-4.1%,-14.2%,11.5%,-17.2%
COc1ccc(NC(=O)C2=C(C)Nc3ncnn3C2c2ccc[nH]2)cc1 (stereo not given),15.3%,·,-8.6%,6.1%[46.1 µM],15.2%
O=C(COC(=O)CC(c1ccccc1)c1ccccc1)NCc1ccccc1,·,0.8%,?,11.6µM*,·
CCOc1ccccc1NC(=O)CSc1nc2c(oc3ccccc32)c(=O)n1-c1ccc(C)c(C)c1,4.3%,-29.3%[46.1 µM],-1.0%,·,-0.3%
COc1cc2c(cc1/C=C/[N+](=O)[O-])OCO2,?,?,14.1µM*,?,?
Cc1cc(=O)c(C(=O)N(C)CCc2ccccn2)c2n1-c1ccccc1SC(c1ccsc1)C2 (stereo not given),15.9%,·,-7.0%,·,0.6%
C=CS(=O)(=O)N(Cc1ccccc1Br)[C@H](CO)Cc1ccccc1,1.12µM*,·,?,·,?
CC[n+]1c(C=C2C=C(C)OC(C)=C2)sc2ccccc21,79.3%,?,?,5.01µM*,-28.7%
